Compounds with a hit are over-represented: about 19% of the library has one in this group of screens.
IL-1B inflam inh – inflammasome signaling inhibition, IL-1 beta readout; 4.7% of 360,000 active; activity change, % at 57.5 µM; AID 743279; THP-1 LPS/ATP IL-1B secretion, AlphaLISA, 16 h; stronger effect = lower value; in the data active = activity change below about -50%; inconclusive = mostly about -30% to -49%
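Secreted IL-1B measured by AlphaLISA bead assay after 16 h compound exposure of THP-1 cells; compounds (final up to 57.5 uM) added 1 h before LPS (250 ng/mL) and ATP (1.25 mM) stimulation; lower signal means less secretion.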
HT1080 IDH1KD tx – HT-1080 IDH1 knockdown cell toxicity (counter line); Potency, µM (doses to about 46.1 µM), inactives show at the highest dose activity, negative = toxicity, actives largely listed as cytotoxic; HT-1080 IDH1 knockdown viability, ATP luminescence, 48 h; AID 686971; 2% of 360,000 active;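 note: potency is the fitted concentration of half-maximal effect; 0% = DMSO wells and -100% = cell-free medium wells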
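In this qHTS, HT-1080 cells depleted of IDH1 are exposed for 48 h at 37 °C to compound titrations. Toxicity is scored from CellTiter-Glo luminescence, with DMSO as full viability and medium alone as none.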
HT1080NT lethal – kills 2HG-producing HT-1080-NT fibrosarcoma cells; HT-1080-NT fibrosarcoma viability, CellTiter-Glo ATP luminescence, 48 h; Potency, µM (highest dose often 46.1 µM), for inactives: at the top dose activity, negative = less viability, hits mostly cytotoxic; 1.6% of 360,000 active; AID 686970;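 note: NT is the 2HG producing partner of a matched IDH1 knockdown line; potency is the fitted concentration of half-maximal effect; 0% = DMSO-treated cells and -100% = media-only wells without cells; nearly all actives have a fitted effect of over 55% in size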
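Viability of the 2HG-overproducing fibrosarcoma line after 48 hours of compound exposure at 37 degrees C was determined by luminescence with CellTiter-Glo, and concentration-effect curves were then fitted and categorized.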
ELG1 repair inh – blocks ELG1-dependent DNA repair in HEK293T cells; HEK293T ELG1-luciferase reporter, luminescence, 16 h; DNA damage induced by 5-fluorouridine; AID 504467; Potency, µM (series often up to 46.1 µM), for the others: at the top dose activity change, negative = inhibition, most hits filed as inhibitors; 2.3% of 330,000 active; note: potency is the fitted concentration of half-maximal effect; nearly all actives have a fitted effect of over 55% in size
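DMSO vehicle served as the neutral condition. Each well held 2,000 cells given 5-fluorouridine plus compound; after 16 hr at 37 °C/5% CO2, ONE-Glo was added and luciferase measured 30 min later.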
DT40 TDP1 CPT – DT40-hTDP1 cell growth loss with CPT; 12% of 420,000 active; AID 686979; Potency, µM (highest dose often 46.2 µM), for the others: at the top dose activity change, negative = growth inhibition, actives largely listed as inhibitors; chicken DT40 Tdp1-/-;hTDP1 cells + 20 nM CPT, ATP luminescence, 48 h; note: potency is the fitted concentration of half-maximal effect; nearly all actives have a fitted effect of over 55% in size
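Chicken DT40 Tdp1-/- cells stably complemented with human TDP1 were seeded at 400 cells/well in medium containing 20 nM camptothecin, exposed to pin-transferred compounds, and grown at 37 °C for at least 48 hr. Viability was read as ATP luminescence.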
DT40 TDP1 no CPT – qHTS for Inhibitors of human tyrosyl-DNA phosphodiesterase 1 (TDP1): qHTS in cells in absence of CPT. Potency, µM (series often up to 46.2 µM), inactives show at the highest dose activity change, negative = growth inhibition, actives largely listed as inhibitors. DT40 Tdp1-/- hTDP1 cells, no CPT, ATP luminescence, 48 h. AID 686978, 2013. 15% of 420,000 active; note: potency is the fitted concentration of half-maximal effect; nearly all actives have a fitted effect of over 55% in size
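Luminescent ATP content (CellTiter-Glo) served as the growth readout. Knockout chicken DT40 cells expressing human TDP1 were exposed to compounds without camptothecin for a minimum 48 hr at 37 °C.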
* marks the source's active call; other numbers are inactive results; i = inactive; ? = inconclusive; · = not tested or not shown; [ ] = remark or other dose. Unless noted, calls come from the whole dose curve; as a rule, active = well fitted curve in the direction sought with a large enough effect; inconclusive = small, poorly fitted or top-dose-only effect, or another doubt; inactive = no such curve, though single readings can be large; an effect the other way counts as inactive or inconclusive. Unless noted, % is set by controls: 0 for no effect and ±100 for the full control effect.

SMILES	IL-1B inflam inh	HT1080 IDH1KD tx	HT1080NT lethal	ELG1 repair inh	DT40 TDP1 CPT	DT40 TDP1 no CPT
O=C(CCNC(=O)c1ccc(Br)cc1)NNC(=O)c1ccccc1O	48	?	-15%	4%	?	23µM*
COC(=O)c1cn(-c2ccccc2)nc1-c1ccc(OC)cc1	-1	-3%	-9%	26µM*	-2%	?
Cc1cc(-c2onc3ccc(Cl)cc23)ccc1O	?	-25%	-14%	-16%	?	?
Brc1ccc(-c2nnc3ccc(Nc4ccccc4)nn23)cc1	·	·	·	19%	·	·
COC(=O)c1c(C)sc(-c2c(-c3ccc(F)cc3)[nH]c3[nH]c(=O)[nH]c(=O)c23)c1O	·	·	·	·	-1%	-12%
CC(C)N1CC2(CC(c3ccccc3C(F)(F)F)=NO2)CN1C(=O)c1ccco1 (stereo unspecified)	-5	-6%	16%	·	?	8.2µM*
O=C(NC1CCCCC1)N1CCN(c2ccccc2)CC1	24	13%	21%	1%	-5%	-16%
Cc1ccsc1C(=O)N1CC(=O)Nc2ccccc21	-20	18µM*	?	-28%	?	23µM*
O=C(NC1CCCCCC1)C1CCC(=O)N(Cc2ccccc2F)C1 (stereo unspecified)	i	-1%	1%	21%	-5%	-20%
Cc1nc2cc(NC(=O)C3CC34CCN(Cc3ccc(O)c(Cl)c3)CC4)ccc2s1 (stereo unspecified)	·	·	·	·	6%	-13%
O=C(COC(=O)c1ccc(F)c([N+](=O)[O-])c1)NC(=O)NCc1ccccc1	-99*	-17%	-18%	?	21µM*	?
Cc1ccc(CNC(=O)Cc2c(C)c3cc4c(C)coc4cc3oc2=O)cc1	·	·	·	·	-1%	-20%
CC(=O)NC(c1ccccc1)c1nc(-c2ccc(Cl)cc2)cs1 (stereo unspecified)	-13	-6%	-1%	·	?	?
Cc1nnc(N2CCC(C(=O)NC(C)C)CC2)c2nn(-c3ccccc3)c(C)c12	·	·	·	·	-21%	-23%
O=C(Nc1ccc(NC(=O)N2CCN(c3ccccc3O)CC2)cc1)N1CCN(c2ccccc2O)CC1	-15	-12%	-15%	?	?	26µM*
Cc1ccc(Cl)cc1NC(=O)C1CCN(C(=O)c2cnn(-c3ccccc3)c2-n2cccc2)CC1	·	·	·	·	-30%	21µM*
CCc1ccc(CN(C)C(=O)c2cc(COc3ccc(OC)cc3Cl)on2)nc1	-14	10%	6%	?	?	29µM*
CCOC(=O)c1c(NC(=O)/C=C/c2ccc(OC)c(OC)c2)sc(C(C)=O)c1C	·	·	·	·	-10%	-5%
Cc1ccc(NC(=O)CSc2nc(=O)n(CCN(C)C)c3c2CCCC3)cc1Cl	-87*	?	-18%	-9%	?	?
Cc1ccc(OCC(=O)N2CCN(C(=O)Cc3ccccc3)CC2)cc1	-5	-1%	-4%	-6%	-9%	-14%
COc1ccc(/C=C/C(=O)Nc2ccc3nc4c(c(Nc5ccccc5OC)c3c2)CCCC4)cc1	·	·	·	·	3.3µM*	3.7µM*
CN(C)CCCNc1nc(-c2ccc(Cl)cc2)nc2ccccc12	-62*	?	?	10%	?	?

Source: PubChem BioAssay (National Center for Advancing Translational Sciences (NCATS))
